Pf apPOL inh – Pf-apPOL inhibitors, biochemical, fluorescence. Recombinant Pf-apPOL, molecular beacon fluorescence, 1.5 h. inhibition, % at 10 µM. 210,000 tested, 0.25% active
mHTT CaM bind – mutant huntingtin-calmodulin interaction inhibitors – biochemical, AlphaScreen, primary screen. P42858. AlphaScreen His-mHTT/GST-CaM binding, luminescence. inhibition, % at 15 µM. 190,000 tested, 3.6% active. AID 1671202, 2021;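 note: 0% = both proteins with DMSO and 100% = one protein alone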
Target sequence (P42858 whole entry, looked up, stated change not applied): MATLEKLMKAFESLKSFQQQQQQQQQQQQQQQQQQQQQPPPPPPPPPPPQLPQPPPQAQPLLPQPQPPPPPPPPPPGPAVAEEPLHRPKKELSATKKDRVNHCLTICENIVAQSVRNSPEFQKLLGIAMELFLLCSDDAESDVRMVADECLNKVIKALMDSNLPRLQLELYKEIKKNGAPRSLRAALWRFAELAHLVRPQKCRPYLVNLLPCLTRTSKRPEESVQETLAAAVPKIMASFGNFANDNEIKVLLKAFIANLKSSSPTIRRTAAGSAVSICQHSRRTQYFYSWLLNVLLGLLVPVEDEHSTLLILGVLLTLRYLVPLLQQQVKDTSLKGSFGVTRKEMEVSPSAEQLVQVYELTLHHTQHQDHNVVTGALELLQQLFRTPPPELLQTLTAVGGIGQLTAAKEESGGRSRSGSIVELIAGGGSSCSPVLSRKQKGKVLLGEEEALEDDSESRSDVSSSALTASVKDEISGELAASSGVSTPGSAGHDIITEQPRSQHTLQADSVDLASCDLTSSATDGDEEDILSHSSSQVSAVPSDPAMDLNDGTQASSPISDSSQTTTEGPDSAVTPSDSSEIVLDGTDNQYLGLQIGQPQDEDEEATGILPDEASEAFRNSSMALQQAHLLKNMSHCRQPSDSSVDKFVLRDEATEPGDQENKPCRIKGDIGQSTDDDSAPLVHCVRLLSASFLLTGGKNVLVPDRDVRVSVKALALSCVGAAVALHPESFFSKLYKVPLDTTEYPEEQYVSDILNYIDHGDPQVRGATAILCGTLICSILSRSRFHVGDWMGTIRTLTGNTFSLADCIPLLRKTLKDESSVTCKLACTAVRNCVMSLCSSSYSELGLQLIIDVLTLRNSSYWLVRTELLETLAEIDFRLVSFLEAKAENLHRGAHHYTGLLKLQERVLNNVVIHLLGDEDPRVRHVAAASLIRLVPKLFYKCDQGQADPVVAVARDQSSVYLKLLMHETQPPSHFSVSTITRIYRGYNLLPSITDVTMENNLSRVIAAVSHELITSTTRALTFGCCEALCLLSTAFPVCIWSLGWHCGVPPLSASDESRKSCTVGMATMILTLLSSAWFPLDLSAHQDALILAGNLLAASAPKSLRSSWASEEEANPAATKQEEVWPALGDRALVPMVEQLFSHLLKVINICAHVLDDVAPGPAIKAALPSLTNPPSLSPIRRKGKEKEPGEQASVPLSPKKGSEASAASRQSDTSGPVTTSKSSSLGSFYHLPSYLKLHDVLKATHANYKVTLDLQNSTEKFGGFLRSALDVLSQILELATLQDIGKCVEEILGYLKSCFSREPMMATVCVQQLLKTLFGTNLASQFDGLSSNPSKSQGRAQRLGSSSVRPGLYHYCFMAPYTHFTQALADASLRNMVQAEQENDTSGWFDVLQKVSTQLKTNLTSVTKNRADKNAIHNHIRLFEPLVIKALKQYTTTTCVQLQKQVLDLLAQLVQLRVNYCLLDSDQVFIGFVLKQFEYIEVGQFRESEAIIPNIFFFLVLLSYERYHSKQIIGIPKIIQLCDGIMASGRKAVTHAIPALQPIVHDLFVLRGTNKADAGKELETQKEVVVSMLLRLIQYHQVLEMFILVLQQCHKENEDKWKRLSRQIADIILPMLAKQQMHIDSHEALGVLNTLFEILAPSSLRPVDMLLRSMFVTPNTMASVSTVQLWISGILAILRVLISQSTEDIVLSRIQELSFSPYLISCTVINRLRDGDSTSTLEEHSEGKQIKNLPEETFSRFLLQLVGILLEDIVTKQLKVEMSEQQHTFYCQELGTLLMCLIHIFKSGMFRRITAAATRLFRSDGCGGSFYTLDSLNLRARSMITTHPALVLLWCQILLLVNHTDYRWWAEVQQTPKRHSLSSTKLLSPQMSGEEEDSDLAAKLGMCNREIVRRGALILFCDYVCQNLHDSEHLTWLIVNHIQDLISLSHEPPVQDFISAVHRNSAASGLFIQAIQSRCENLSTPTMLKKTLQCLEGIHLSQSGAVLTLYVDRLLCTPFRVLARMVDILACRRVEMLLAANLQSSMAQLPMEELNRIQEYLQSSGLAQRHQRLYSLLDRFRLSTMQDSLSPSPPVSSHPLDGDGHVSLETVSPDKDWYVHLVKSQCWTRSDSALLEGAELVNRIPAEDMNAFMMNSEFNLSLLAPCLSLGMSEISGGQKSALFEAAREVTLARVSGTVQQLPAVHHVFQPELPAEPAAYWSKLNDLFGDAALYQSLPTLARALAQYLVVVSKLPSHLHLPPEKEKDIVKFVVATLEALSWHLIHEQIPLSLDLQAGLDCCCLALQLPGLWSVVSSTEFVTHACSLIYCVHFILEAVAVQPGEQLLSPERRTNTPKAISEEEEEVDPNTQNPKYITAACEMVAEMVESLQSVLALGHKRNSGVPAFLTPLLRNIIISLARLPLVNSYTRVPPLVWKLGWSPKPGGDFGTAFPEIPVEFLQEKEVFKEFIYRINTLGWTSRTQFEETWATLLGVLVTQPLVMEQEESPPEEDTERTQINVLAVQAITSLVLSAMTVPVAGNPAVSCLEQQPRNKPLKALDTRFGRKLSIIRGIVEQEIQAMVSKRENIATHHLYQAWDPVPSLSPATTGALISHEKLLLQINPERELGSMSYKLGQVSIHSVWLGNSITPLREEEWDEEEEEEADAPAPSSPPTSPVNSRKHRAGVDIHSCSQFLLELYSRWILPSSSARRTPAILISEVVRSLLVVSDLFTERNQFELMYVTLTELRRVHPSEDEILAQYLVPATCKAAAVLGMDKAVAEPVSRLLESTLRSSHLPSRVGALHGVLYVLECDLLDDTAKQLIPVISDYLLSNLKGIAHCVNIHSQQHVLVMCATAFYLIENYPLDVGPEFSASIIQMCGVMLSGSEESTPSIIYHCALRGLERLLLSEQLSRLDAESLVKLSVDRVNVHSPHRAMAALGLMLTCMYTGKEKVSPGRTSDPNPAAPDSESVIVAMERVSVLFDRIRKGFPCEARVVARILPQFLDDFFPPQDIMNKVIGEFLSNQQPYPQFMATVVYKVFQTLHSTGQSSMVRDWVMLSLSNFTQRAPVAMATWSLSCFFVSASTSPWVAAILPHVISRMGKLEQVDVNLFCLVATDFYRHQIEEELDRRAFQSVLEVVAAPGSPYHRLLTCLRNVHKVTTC
* hit, by the source's call; x = not tested or not shown; + = active, no number; ! = a repeat was not active. Most compounds without a hit are left out; they make up all but 3.5% or so of the library. Cut-off read from the data, not from the text of the source: active = inhibition above about 50%; inactive = the rest.

SMILES	Pf apPOL inh	mHTT CaM bind
COc1ccc(C(=O)NCCc2c[nH]c3ccccc23)cc1	-5.8	1.5
O=S(=O)(N=C(NS(=O)(=O)c1ccc(Cl)cc1)c1ccccc1)c1ccccc1	2.0	-1.0
COc1cc(C2CC(=O)Nc3n[nH]c(-c4ccc(Cl)cc4)c32)ccc1O (stereo not drawn)	2.5	100.0*
CC(C)(C)n1nc2c(c1NC(=O)COc1ccc(Cl)cc1)CSC2	5.5	57.0*
Cc1cc(NC(=O)c2ccccc2)ccc1NC(=O)c1ccccc1	-4.8	1.6
CCc1ccc(N2CC34C=CC(O3)C(C(=O)OC)C4C2=O)cc1 (stereo not drawn)	-1.4	4.2
CC1(C)C(C=C(Cl)Cl)C1C(=O)Nc1cccc(C(F)(F)F)c1 (stereo not drawn)	-0.8	53.0*
COc1ccc(OC)c(N=c2oc3c(C)ncc(CO)c3cc2C(N)=O)c1	-0.3	5.0
N#Cc1c(N)nc(SCC(=O)c2ccc(F)cc2)c(C#N)c1-c1ccc(O)cc1	-0.5	30.1
O=C(c1ccc(C(F)(F)F)cc1)N1CCC(Cc2nnc(-c3ccccc3)o2)CC1	-2.7	56.8*
COc1ccccc1CNC(=O)CSc1ccc(Cl)cc1	-2.0	-6.4
CC(C)(C)c1ccc(O)c(C(C)(C)C)c1O	-6.9	98.4*
O=C(Cc1cccs1)OCc1cc(-c2ccc(F)cc2F)on1	2.3	-98.7
CC1(C)CC(=O)C2=C(C1)N(c1ccc(S(N)(=O)=O)cc1)C(N)=C(C#N)C2c1ccccc1F (stereo not drawn)	8.5	10.0
Cc1ccc(C(=O)N2CCN(c3nc(CN4CCCC4)cs3)CC2)cc1C	14.4	68.9*
Cc1sc(N)nc1-c1ccc(Cl)cc1	-19.6	-7.1
O=C(c1ccnc(-c2cccs2)c1)N1CCN(c2ncccn2)CC1	-0.5	-3.9
Cc1cc2c(c(C)c1Cl)C(c1ccc3c(c1)OCO3)CC(O)(c1ccccc1)O2 (stereo not drawn)	0.7	85.7*
COc1ccc(CCC(=O)NCCn2ccnc2C)cc1	-8.4	-14.4
O=C1Nc2ccc(F)cc2/C1=C\c1c(Cl)cccc1Cl	-3.4	100.0*
COc1ccc(COCC(O)CS(=O)(=O)Cc2ccccc2)cc1 (stereo not drawn)	-4.8	x
CC(C)Cc1nnc(NS(=O)(=O)Cc2ccccc2)s1	-1.2	0.2
O=C(Nc1ccccc1[N+](=O)[O-])c1ccc(Cl)c(S(=O)(=O)NCc2ccccc2)c1	-6.2	33.5
COc1ccc(NC(=O)/C(C#N)=C/c2cc3c(cc2Br)OCO3)cc1	0.0	-1.0
CCOc1ccccc1NC(=O)CN(C)S(=O)(=O)c1ccc2[nH]c3c(c2c1)CCCC3	-0.9	46.7
SMILES	Pf apPOL inh	mHTT CaM bind
N#CC1=C(S)NC(O)(c2ccccc2)C([n+]2ccc3ccccc3c2)C1c1cccc(F)c1 (stereo not drawn)	-6.4	69.0*
Cn1c(C(=O)N2CCCCC2)cc2c1CCN(Cc1cccc(F)c1)C2	-6.0	32.7
NC(=O)C1CCN(C(=O)c2ccc([N+](=O)[O-])cc2Cl)CC1	-5.2	5.5
COc1cc(/C=C(\C#N)c2nc3ccccc3[nH]2)cc2c1OCO2	-3.5	69.4*
Cc1ccc(C(=O)Nc2nnc3ccccn23)s1	-10.0	91.3*
CCC1(C)CC(CCNCc2ccc(OC)c(OC)c2)(c2ccccc2OC)CCO1 (stereo not drawn)	-11.2	12.0
CCNC(=O)N(C)CC(=O)N1N=C(c2ccccc2Cl)CC1c1ccccc1F (stereo not drawn)	2.7	37.0
Cc1c(-c2csc(-c3ccc(Cl)cc3)n2)sc2ccc(Cl)cc12	-5.6	x
COc1ccc(C2C3=C(Nc4ncnn42)c2ccccc2OC3c2ccccc2Cl)cc1OC (stereo not drawn)	-5.8	70.0*
C=CCN(c1ccccc1)S(=O)(=O)c1ccc(N2C(=O)c3ccccc3C2=O)cc1	-1.6	0.0
COCCN=C1Nc2ccccc2CNC12CCN(C(=O)c1ccc3cc[nH]c3c1)C2 (stereo not drawn)	-3.5	21.3
CCCCc1ccc(NC(=O)c2ccccc2C)cc1	1.9	-25.7
Cn1cc(C(c2ccc([N+](=O)[O-])o2)c2cn(C)c3ccccc23)c2ccccc21	-0.4	65.0*
CN(C)/C(=C1/c2cc([N+](=O)[O-])ccc2-c2c1cc([N+](=O)[O-])cc2[N+](=O)[O-])N1CCOCC1	-12.1	57.0*
C=C1CCN([C@@H](CC(C)C)C(=O)O)S(=O)(=O)c2ccccc21	2.1	3.7
Cc1cc2ncn(S(=O)(=O)c3cc([N+](=O)[O-])ccc3C)c2cc1C	-22.8	-5.0
COCCn1cc2c3c(cccc31)CN(C(=O)Nc1cc(Cl)ccc1C)CC2	-0.3	11.0
COc1cccc(CNC(=O)C2CC(=O)N(c3ccc4oc(C)nc4c3)C2)c1OC (stereo not drawn)	-3.6	5.7
O=C(NCCn1ccc2ccccc21)c1ccc(C(F)(F)F)cc1	0.6	-11.0
COc1ccccc1NC(=O)Cn1nnc(-c2ccccc2)n1	-2.6	-20.9
COc1ccc(CC(=O)Nc2c3c(nn2-c2ccc(OC)cc2)CSC3)cc1	-0.9	31.0
Cc1ccc2c(c1)-c1c(ssc1=Nc1cc(Cl)ccc1Cl)C(C)(C)N2	x	97.8*
COc1cc(OC)c(C2N(c3ccc(Cl)cc3)C(=O)C3CCCN32)cc1OC (stereo not drawn)	0.0	67.3*
Cc1ccc(CNS(=O)(=O)c2ccc3[nH]c4c(c3c2)CCCC4)o1	-3.8	50.2*
COCCC1CCN(C(=O)COc2ccccc2)CC1	-3.1	-3.9
SMILES	Pf apPOL inh	mHTT CaM bind
COc1cc(CNC(=O)C2CCN(c3nccnc3Oc3ccccc3)CC2)cc(OC)c1	-3.1	-2.5
CCC1=NN(C(=O)c2cccc(Cl)c2)C(O)(c2ccc(Br)cc2)C1 (stereo not drawn)	4.2	89.0*
N#CC1=C(N)C(C#N)(C#N)C(c2ccccc2)C2CCCC=C12 (stereo not drawn)	0.6	18.0
NNc1nc2ccccc2s1	-4.3	85.9*
COc1ccccc1NC(=O)c1c(NC(=O)c2ccccc2Cl)sc2c1CCC2	1.7	-3.8
COc1cccc(C2CC(c3cccc(OC)c3)n3nnnc3N2)c1 (stereo not drawn)	-9.8	4.0
NS(=O)(=O)c1ccc(Nc2nc(-c3ccncc3)cs2)cc1	-0.7	5.2
FC(F)(F)c1cc(-c2ccco2)nc(-n2cncn2)n1	-1.4	3.0
O=C(O)C(O)Cc1ccc(O)c(O)c1 (stereo not drawn)	84.3*	x
CN(C)c1ccc(/C=C/C=N/NC2=NS(=O)(=O)c3ccccc32)cc1	x	+
CCCCN(CC)C(=O)c1ccc(SC)cc1OC	-5.3	-2.2
CCN(CC)C(=NS(=O)(=O)c1cc(C)ccc1C)c1ccccc1	3.1	6.0
COc1ccc(C(=O)Nc2c3c(nn2-c2cccc(Cl)c2)CS(=O)C3)cc1OC (stereo not drawn)	-30.4	13.0
CN(C)CCN(C(=O)CN1C(=O)c2ccccc2C1=O)c1nc2ccc(Cl)cc2s1	-5.3	84.0*
Cc1ccc(S(=O)(=O)N2CCC(=O)N([C@H](COCc3cccc(Cl)c3)Cc3ccccc3)CC2)cc1	-4.9	19.5
Cc1ccc(C(O)CN2CCN(c3ccccc3C)CC2)cc1 (stereo not drawn)	2.3	-2.6
O=C(NCC1CCCO1)c1cc(Cl)ccc1Cl (stereo not drawn)	-2.9	-1.9
Cc1nn(-c2ccccc2)nc1CNS(=O)(=O)c1ccc(-c2ccon2)s1	-5.3	x
